Assay outcomes as filed in PubChem BioAssay.
Compounds with a hit are over-represented: about 1.8% of the library has one in this group of screens.
MazF activator – increases E. coli MazEF RNase cleavage of RNA; activation, % at 20 µM; AID 504720; FAM/BHQ RNA-DNA oligo cleavage fluorescence, 5 h; P0AE70; 350,000 tested, 0.32% active; in the data active = activation above about 50%
Target sequence (P0AE70 whole entry, looked up): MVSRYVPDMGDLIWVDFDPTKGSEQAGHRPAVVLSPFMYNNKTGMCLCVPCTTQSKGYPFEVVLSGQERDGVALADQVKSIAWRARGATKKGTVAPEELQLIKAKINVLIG
VHR inh abs – inhibitors of human VHR1 phosphatase (DUSP3); 290,000 tested, 0.52% active; inhibition, % at 13.3 µM; recombinant VHR phosphatase, pNPP absorbance; AID 1654; in the data active = inhibition above about 50%
Target sequence (P51452 whole entry, looked up): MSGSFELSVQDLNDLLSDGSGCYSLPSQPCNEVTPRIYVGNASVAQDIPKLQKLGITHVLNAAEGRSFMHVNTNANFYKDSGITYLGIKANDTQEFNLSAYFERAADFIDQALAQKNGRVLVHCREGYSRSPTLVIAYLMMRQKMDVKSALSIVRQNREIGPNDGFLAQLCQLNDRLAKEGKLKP
Y pestis TopoI – inhibitors of Yersinia pestis topoisomerase I. 360,000 tested, 0.064% active. activity, % at 10 µM. Y. pestis Topo-I cleavage product accumulation, plate reader; in the data active = activity above about 50%, passing the limit was not always enough
Vc quorum ag – induces V. cholerae light production without autoinducers. V. cholerae BH1578 lux reporter, luminescence, 6 h. 350,000 tested, 0.16% active. activation, % at 18.7 µM. AID 588436; in the data active = activation mostly above about 9.7%, no sharp cut-off
CCHFV vOTU inh – CCHFV vOTU protease inhibition; 370,000 tested, 0.55% active; Pep-AMC fluorescence; AID 651958; inhibition, % at 11.5 µM; in the data active = inhibition above about 30%; note: 0% = vehicle wells with enzyme and 100% = no enzyme wells
PrPC surface inh – cell surface PrPC inhibition, primary TR-FRET screen; TR-FRET read-out; inhibition, % at 13.8 µM; 370,000 tested, 0.43% active; in the data active = inhibition above about 24%; note: 0% = median of the test wells and 100% = reference compound wells
An asterisk follows results filed as active; i = inactive; / = no result shown; + = active, no number.

SMILES	MazF activator	VHR inh abs	Y pestis TopoI	Vc quorum ag	CCHFV vOTU inh	PrPC surface inh
CCOc1cccc(C2C(C(=O)c3ccc(C)o3)=C(O)C(=O)N2c2nccs2)c1 (centres undefined)	+	-9	-2	i	12	-1
Cc1ccc(-c2csc3ncnc(Cl)c23)cc1	4	-7	8	i	2	8
O=C1COc2ccccc2N1Cc1ccccc1Cl	0	37	20	17*	-6	4
CC1(C)CC2(CCO1)OC(=O)CC2C(=O)Nc1c(Cl)cccc1Cl (centres undefined)	8	2	-7	-1	-10	5
COc1ccc(Br)cc1CNC(=O)Cn1nc(C)n2cccc2c1=O	8	56*	1	0	7	3
Cc1c(OCC(=O)NCc2ccncc2)ccc2c3c(c(=O)oc12)CCCC3	53*	6	11	0	-3	8
CCOC(=O)C1CCN(C(=O)c2cccc(N3C(=O)NC4CC3(C)Oc3ccc(C)cc34)c2)CC1 (centres undefined)	10	6	10	0	13	4
N=c1c2c(-c3ccccc3)c(-c3ccccc3)n(Cc3ccccc3)c2ncn1C1CCC(O)CC1 (centres undefined)	/	/	/	/	-5	-19
OC(COC1CCCCC1)CN1CCCCC1 (centres undefined)	-14	56*	-4	0	-17	-3
CC(C)NS(=O)(=O)c1ccc(Oc2ncc(C(F)(F)F)cc2Cl)cc1	3	-13	16	-1	14	10
CC(C)(C)c1ccc(-c2nnc3n2N=C(c2ccc4ccccc4c2)CS3)cc1	/	/	/	/	11	-6
O=[N+]([O-])c1cc(C=NN2CCN(Cc3ccccc3Cl)CC2)ccc1Cl	/	/	/	/	13	-12
COc1cc2c(cc1OC)C(C)N(C(=O)c1sccc1C)CC2 (centres undefined)	16	52*	1	-3	1	-5
C[C@H](CO)N1C[C@H](C)[C@@H](CN(C)Cc2ccncc2)Oc2c(NC(=O)C3CC3)cccc2C1=O	6	/	10	i	-9	-5
CC(=O)C1(C(=O)NCc2ccccc2)CC(c2ccccn2)=NO1 (centres undefined)	/	/	/	/	5	-11
Nn1c(SCC(=O)Nc2ccc(Br)cn2)nnc1-c1n[nH]c2c1CCC2	/	/	/	/	5	10
O=C(O)CCCC1(C(=O)O)CCCC1	3	/	8	-3	0	9
C/C(CC(=O)Nc1cc(C)ccn1)=N\NC(=O)c1cccc(F)c1	5	52*	-2	0	10	0
N=c1c(S(=O)(=O)c2ccc(Cl)cc2)cc2c(=O)n3ccccc3nc2n1Cc1cccnc1	81*	-17	10	-1	/	/
COc1ccc(C(=O)CSc2nnc(-c3ccccn3)n2-c2ccccc2)cc1	/	/	/	/	-6	-5
Cc1cccc(NC(=O)[C@@H]2CCCN2C(=O)OC(C)(C)C)c1C	-1	-2	5	i	2	-1
CCC(=O)Oc1ccc2c(c1)O/C(=C\c1ccco1)C2=O	691*	-3	-3	0	12	-20
CCCCCCOC(=O)Cc1c(C)nc(N)[nH]c1=O	5	-8	1	-3	11	1
CCOc1ccc2c(c1)S/C(=C\c1cccs1)C(=O)N2	77*	0	7	0	12	3
Cc1ccccc1NC(=O)CNc1ccc(Cl)c(C(F)(F)F)c1	2	58*	2	-1	0	5
SMILES	MazF activator	VHR inh abs	Y pestis TopoI	Vc quorum ag	CCHFV vOTU inh	PrPC surface inh
COc1ccc(C(=O)OCc2cc(C)ccc2C)cc1S(=O)(=O)N1CCCC1	3	/	22	i	11	0
COc1cccc(CC(CC(=O)O)C(=O)Nc2cc(C)ccc2C)c1 (centres undefined)	1	5	13	i	-10	-3
Cc1cc(C)n(CC(O)COc2ccccc2[N+](=O)[O-])n1 (centres undefined)	1	56*	-2	0	11	-5
COc1cccc(NC(=O)C2CCCN2C(=O)NCc2ccccc2OC)c1 (centres undefined)	/	/	/	/	-6	-1
CCCCn1c(C(C)NC(=O)CC)nc2ccccc21 (centres undefined)	9	2	2	-2	3	5
CC(O)C1C=CC=CC(=O)OC2CC3OC4C5OC5(C)CCC4(COC(=O)C4OC4(C)C(O)CO1)C2(C)C31CO1 (centres undefined)	2	/	6	-2	-3	90*
Cc1nnc(N2CCCC(C(=O)NCc3ccc(OC(C)C)cc3)C2)c2nn(-c3ccccc3)c(C)c12 (centres undefined)	88*	6	37	0	12	-2
Cc1ccc(C)c(NC(=S)N(CCc2nc3cc(C)c(C)cc3[nH]2)Cc2cccnc2)c1	19	53*	-9	i	-2	2
O=C(CCS(=O)(=O)c1cccs1)Nc1ccc(C(=O)NCc2ccccc2)cc1	-13	53*	11	0	6	-1
Cc1cc(Br)cn2c(Cc3ccccc3C(F)(F)F)c(-c3ccccc3)nc12	/	/	/	/	3	3
COc1cccc(CC(=O)NC2CCCN(Cc3ccc(Cl)cc3)C2)c1 (centres undefined)	2	53*	30	19	-8	3
Cc1nccn1CC1CCc2c(c3ccccc3n2C)C1=O (centres undefined)	9	10	-5	0	-8	-7
CCOC(=O)c1c(C)nc2ccc(Cl)cc2c1-c1ccccc1	-8	-5	7	i	6	6
COc1ccccc1N(CCC#N)C(=O)COC(=O)CCC(=O)c1ccc(F)cc1	-4	/	8	0	14	-4
CC1=NN(c2ccccc2)C(=O)/C1=C/c1cc(C)n(C2CC2)c1C	77*	13	6	-1	10	9
CCn1c(/C=C/c2c(C)n(CC)c3ccccc23)nc2ccccc2c1=O	70*	-28	3	0	16	-1
O=C(N/N=C/c1cccnc1)c1ccc(NC(=O)C(c2ccccc2)c2ccccc2)cc1	61*	8	-2	0	-2	13
COc1cc(/C=N/n2c(=S)[nH]nc(C)c2=O)cc([N+](=O)[O-])c1O	2	30	2	-1	13	-10
CCOC(=O)/C(C#N)=C/c1ccc(-c2ccsc2C(=O)OC)o1	5	53*	8	0	-5	-3
COc1ccccc1-n1ccnc1SCC(=O)NCC1CCCO1 (centres undefined)	-1	9	-5	i	9	1
COc1ccc(-c2cc(-c3nnc(SCC(=O)Nc4ccc(-c5nc6ccc(C)cc6s5)cc4)n3N)[nH]n2)cc1	/	/	/	/	-15	-2
